Among the test systems are PRKCQ; PRKD1; PRKD2; PRKD3; PRKG1; PRKG2; PRKX; PRP4; QSK; RAF1; RET; RIOK1; RIOK2; RIOK3; RIPK1; RIPK2; RIPK4; RIPK5.
Holding throughout (settings): n = 1
Another assay deals with T1, PRKR.
T1 construct: gene EIF2AK2

Another assay concerns T2, PYK2.
T2 construct: gene PTK2B

Where [1] appears, read: concentration: 1 μM, replicates: in singlicate.

Molecules are shown by their SMILES. Where two headings read alike, the source gives them in different places.
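Further: KINOMEscan kinase panel screen.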

Turning to `Cc1ccccc1-n1cnc2c(N)ncnc21` [SKF-97510], the “%Inh” value with PRKCQ (setting [1]) is 0%; with PRKD1 (setting [1]) it was 0%; with PRKD2 (setting [1]), 0%; in the assay with PRKD3 (setting [1]), 4%; in the assay with PRKG1 (setting [1]) it was 0%; in the assay on PRKG2 (setting [1]), 0%. The “%Inh” value with PRKR (setting [1]), with PRKX (setting [1]), with PRP4 (setting [1]), with PYK2 (setting [1]), with QSK (setting [1]) and in the assay on RAF1 (setting [1]) was 0% throughout. In addition, the “%Inh” value amounted to 17% in the assay with RET (setting [1]); 0% with RIOK1 (setting [1]); 0% in the assay with RIOK2 (setting [1]); 0% in the assay with RIOK3 (setting [1]); 10% with RIPK1 (setting [1]); 0% in the assay on RIPK2 (setting [1]). For the same molecule, the “%Inh” value in the assay with RIPK4 (setting [1]) and in the assay on RIPK5 (setting [1]) was 0% in each case.

Take `Cc1ccc(NC(=O)Nc2cccc(C(F)(F)F)c2)cc1` [GSK955403]: the “%Inh” value in the assay on PRKCQ (1 µM) is reported as 24%; in the assay on PRKD1 (1 µM), 18%; in the assay with PRKD2 (1 µM), 0%; in the assay on PRKD3 (1 µM), 1%; in the assay on PRKG1 (1 µM) it was 19%; with PRKG2 (1 µM), 0%. Besides, the “%Inh” value with PRKR (1 µM) came to 13%; in the assay with PRKX (1 µM), 1%; with PRP4 (1 µM) it was 10%; with PYK2 (1 µM), 0%; with QSK (1 µM), 0%; with RAF1 (1 µM) it was 8%. Moreover, the “%Inh” value in the assay with RET (1 µM) came to 0%; in the assay with RIOK1 (1 µM) it was 17%; with RIOK2 (1 µM) it was 0%; in the assay on RIOK3 (1 µM), 0%; in the assay with RIPK1 (1 µM), 7%; in the assay with RIPK2 (1 µM), 8%. Moreover, the “%Inh” value in the assay with RIPK4 (1 µM) and in the assay on RIPK5 (1 µM) was 0% each time.

Take `COc1cc2ncn(-c3cc(OCC4CCCO4)c(C(N)=O)s3)c2cc1OC` (stereo not shown) [GSK204607]: the “%Inh” value with PRKCQ (setting [1]), with PRKD1 (setting [1]), in the assay with PRKD2 (setting [1]), in the assay with PRKD3 (setting [1]), with PRKG1 (setting [1]) and with PRKG2 (setting [1]) was 0% each time. The “%Inh” value was 13% with PRKR (setting [1]); 10% with PRKX (setting [1]); 4% in the assay on PRP4 (setting [1]); 0% in the assay with PYK2 (setting [1]); 0% in the assay with QSK (setting [1]); 0% with RAF1 (setting [1]). In addition, the “%Inh” value amounted to 0% in the assay on RET (setting [1]); 77% in the assay with RIOK1 (setting [1]); 0% with RIOK2 (setting [1]); 94.5% with RIOK3 (setting [1]); 5% in the assay with RIPK1 (setting [1]); 7% with RIPK2 (setting [1]). The “%Inh” value in the assay with RIPK4 (setting [1]) and in the assay with RIPK5 (setting [1]) was 0% in each case.

As to `COc1ccc2nc(-c3cccc(C)n3)nc(Nc3ccncc3)c2c1` [GSK204919], the “%Inh” value in the assay on PRKCQ (setting [1]) came out at 44%; in the assay on PRKD1 (setting [1]) it was 92.4%; with PRKD2 (setting [1]), 98.8%; with PRKD3 (setting [1]), 100%; in the assay with PRKG1 (setting [1]), 8%; in the assay with PRKG2 (setting [1]), 0%. Further, the “%Inh” value was determined as 0% in the assay on PRKR (setting [1]); 7% in the assay on PRKX (setting [1]); 8% in the assay on PRP4 (setting [1]); 9% with PYK2 (setting [1]); 0% in the assay with QSK (setting [1]); 6% with RAF1 (setting [1]). Moreover, the “%Inh” value worked out at 18% with RET (setting [1]); 24% with RIOK1 (setting [1]); 0% in the assay on RIOK2 (setting [1]); 16% in the assay on RIOK3 (setting [1]); 0% in the assay with RIPK1 (setting [1]); 33% in the assay on RIPK2 (setting [1]). Besides, the “%Inh” value turned out to be 5% in the assay with RIPK4 (setting [1]) and 0% in the assay on RIPK5 (setting [1]).

Turning to `COC(=O)c1c(-c2ccccc2)c2cc(C(=O)O)ccc2c(=O)n1Cc1ccccc1`, the “%Inh” value is 22% in the assay on PRKCQ (setting [1]); 14% with PRKD1 (setting [1]); 0% with PRKD2 (setting [1]); 3% with PRKD3 (setting [1]); 8% with PRKG1 (setting [1]); 0% in the assay with PRKG2 (setting [1]). The “%Inh” value with PRKR (setting [1]) is on record as 3%; in the assay on PRKX (setting [1]) it was 0%; with PRP4 (setting [1]) it was 9%; in the assay on PYK2 (setting [1]), 0%; in the assay on QSK (setting [1]) it was 0%; with RAF1 (setting [1]), 81%. The “%Inh” value in the assay with RET (setting [1]) was determined as 21%; in the assay on RIOK1 (setting [1]), 0%; with RIOK2 (setting [1]) it was 26%; in the assay on RIOK3 (setting [1]), 11%; in the assay on RIPK1 (setting [1]), 0%; in the assay on RIPK2 (setting [1]) it was 0%. Further, the “%Inh” value in the assay on RIPK4 (setting [1]) and in the assay with RIPK5 (setting [1]) was 0% in each case.
